Measurements from PubChem BioAssay (Tox21).
Records with an inconclusive call do not appear. Unmarked numbers belong to inactive results. The source made the active and inactive calls. Calls follow the shape of the dose curve; as a rule, active = well fitted cell-killing curve with a large enough effect in the repeat runs; inconclusive = weak or mixed curves, or effect the other way; inactive = flat fitted curve, though single readings scatter.

Test: Human pregnane X receptor (PXR) small molecule agonists, qHTS cell viability counter screen (AID 1346977); also: nearly all actives have a fitted effect of over 50% in size
Details: PXR-Luc HepG2 viability, CellTiter-Fluor, 24 h; series mostly up to 92.4 µM
Text: U.S. Tox21 Program National Center for Advancing Translational Sciences [NCATS] NIH Chemical Genomics Center [NCGC] U.S. Environmental Protection Agency [EPA] National Institutes of Environmental Health Sciences [NIEHS] National Toxicology Program [NTP] U.S. Food and Drug Administration [FDA] Tox21 Assay Overview: The human pregnane X receptor (hPXR) regulates the expression of several drug metabolizing enzymes and induction of these proteins is a major mechanism for developing drug resistance in cancer. One such key enzyme catalyzing the drug metabolism is cytochrome P450 3A4 (CYP3A4). Changes in CYP3A4 expression affect drug metabolism, thereby reducing the therapeutic efficacy and altering toxicological response to a drug and which finally causes adverse drug interaction. To screen Tox21 libraries for compounds that activate hPXR-mediated CYP3A4 gene expression, PXR-Luc HepG2 cells were used. Also cytotoxicity of the compounds was tested in parallel by measuring the cell viability using CellTiter-Fluor assay system in the same wells.
Tox21 Assay Protocol Summary: PXR-Luc HepG2 cells were dispensed at 2,000 per well in 5uL of assay medium containing 5% charcoal-stripped FBS into white solid bottom 1536-well plates (Corning Life Sciences, Corning, NY) using a Multidrop Combi (Thermo Scientific, Waltham, MA) dispenser. The assay plates were incubated at 37 C and 5% CO2 for 5hr, and then 23nL of compounds dissolved in DMSO and positive control were transferred using a Pintool station (Wako, San Diego, CA). The assay plates were incubated at 37C and 5% CO2 for 24hr. For cytotoxicity read, after 23hr incubation at 37C, 1uL CellTiter-Fluor reagent (Promega Corporation, Madison, WI) was added to each well of the assay plates using Flying Reagent Dispenser (FRD, Aurora Discovery, San Diego, CA). After 1hr incubation at 37C and 5% CO2, the fluorescence signal was quantified using a ViewLux plate reader (PerkinElmer, Shelton, CT).
% is scaled to controls: 0 for no effect and ±100 for the full control effect.

SMILES	outcome	activity change, negative = cytotoxicity
C=CC(C)(CCC=C(C)C)OC(=O)C(C)C (stereo not given)	inactive	–
CSC(=O)c1cccc2nnsc12	inactive	–
CCCc1ncc(C(=O)O)s1	inactive	–
Cc1ccc(OC(=O)CC(C)C)cc1	inactive	–
N#Cc1ccccc1C#N	inactive	–
Cc1ccc(O)c(C(=O)c2ccccc2)c1	inactive	–
COC(=O)C(c1ccccc1Cl)N1CCc2sccc2C1 (stereo not given)	inactive	–
CN(C)CCc1c[nH]c2ccc(C[C@H]3COC(=O)N3)cc12	inactive	–
C=CCOC(=O)CCCCCCCC	inactive	–
CCCc1ccc(O)c(OC)c1	inactive	–
CCCCCCCOC(C)=O	inactive	–
O=C(O)COc1ccc2ccccc2c1	inactive	–
CC[C@@]1(c2ccccc2)NC(=O)N(C)C1=O	inactive	–
C=CCN(CC=C)CC=C	inactive	–
CCCCS	inactive	–
COc1cc(NS(=O)(=O)c2ccc(N)cc2)ncn1	inactive	–
O=Cc1ccc(C(=O)O)cc1	inactive	–
c1cc2ccc3ccc4ccc5cccc6c(c1)c2c3c4c56	–	0.555% [at 3.27 µM]
CCCCCCCCCCCCCC(=O)OCC	inactive	–
BrCCOc1ccccc1	inactive	–

SMILES	outcome	activity change, negative = cytotoxicity
CCCCC(CC)COC(=O)CC#N (stereo not given)	inactive	–
CCCCCC(CC)OC(=O)CCCOc1ccc(Cl)cc1Cl (stereo not given)	inactive	–
Nc1cc(S(=O)(=O)O)ccc1O	inactive	–
CCC(C)(C)C	inactive	–
C=CCCCCCCCCOC(C)=O	inactive	–
CCCC(C)C(O)CC (stereo not given)	inactive	–
Cc1ccccc1C#N	inactive	–
CCc1ccc(CC)cc1	inactive	–
CCCCCCCCCCCCCCBr	inactive	–
C[C@H]1COc2c(C3(N)CC3)c(F)cc3c(=O)c(C(=O)O)cn1c23	inactive	–
C[Si](C)(C)O[Si](O)(O)O	inactive	–
CCCCN(CCCC)CCCCCCN(CCCC)CCCC	inactive	–
COc1cnc(NS(=O)(=O)c2ccc(N)cc2)nc1	inactive	–
O=C1CCCc2c(O)cccc21	inactive	–
CCO/C=C1\N=C(c2ccccc2)OC1=O	inactive	–
CN(C)c1cc(NC(=O)CNC(C)(C)C)c(O)c2c1C[C@H]1C[C@H]3[C@H](N(C)C)C(=O)C(C(N)=O)=C(O)[C@@]3(O)C(=O)C1=C2O	inactive	–
CCN(CC)CC(=O)Oc1ccc(NC(C)=O)cc1	inactive	–
CC(=O)OC1CCC(C(C)(C)C)CC1 (stereo not given)	inactive	–
C/C=C(\C)C(=O)OC/C=C(\C)CCC=C(C)C	inactive	–
CC(C)OC(=O)C(C(=O)OC(C)C)=C1SC=CS1	inactive	–
